In PubChem BioAssay (EPA / NIEHS) one finds outcome and AC50 data, which are given here for 40 compounds.

The source made the active and inactive calls. How the source made its calls: active means hit-call score of the fitted dose curve at least 0.9, where 1 is the maximum; inactive means score below 0.9.

This experiment in a line: BSK_3C_TissueFactor: BioMAP Diversity Plus: 3C Assay for Tissue Factor Biomarker Activity (AID 2282997). The note with it: BioMAP 3C HUVEC, tissue factor biomarker readout; actives raise or lower the signal. The protocol: BSK_3C is a cell-based, multiplexed-readout assay that uses umbilical vein endothelium, a human vascular primary cell, with measurements taken at 24 hours after chemical dosing in a 96-well plate.BSK_3C_TissueFactor is an assay component measured in the BSK_3C assay. It measures Tissue Factor antibody related to regulation of gene expression using ELISA technology.Data from the assay component BSK_3C_TissueFactor was analyzed into 1 assay endpoint. This assay endpoint, BSK_3C_TissueFactor, was analyzed with bidirectional fitting relative to DMSO as the negative control and baseline of activity. Using a type of binding reporter, gain or loss-of-signal activity can be used to understand changes in the signaling as they relate to the gene F3. Furthermore, this assay endpoint can be referred to as a primary readout, because this assay has produced multiple assay endpoints where this one serves a signaling function. To generalize the intended target to other relatable targets, this assay endpoint is annotated to the cytokine intended target family, where the subfamily is coagulation factor.
The levels of cell surface (or secreted, indicated by the prefix "s") biomarker endpoints were measured by ELISA. Overt cytotoxicity to cells in confluent adherent cultures (all systems other than the BT system) was assessed by measuring total protein levels using sulforhodamine B (SRB) staining in parallel cultures at the time of biomarker measurements, indicated as SRB endpoints. For proliferation assays for adherent cell types, individual cell types are cultured at sub-confluence and relative cell numbers quantified by SRB staining at time points optimized for each system (48 h: 3C and CASM3C systems; 72 h: BT and HDF3CGF systems; 96 h: SAg system). SRB was performed by staining cells with 0.1% SRB after fixation with 10% TCA and reading wells at 560 nm.Viability and proliferation of PBMC (T cells) was quantified by Alamar Blue reduction for the SAg and BT systems. For PBMC viability (referred to as PBMC Cytotoxicity within the assay endpoint names), cells were plated (75,000/well in a 96-well plate) and then chemical samples added for 1 h before addition of activators, SEB and TSST-1 (20 ng/mL final concentration each). Cells were incubated for 90 h. Then, Alamar Blue (20 uL/well) (Invitrogen, Cat DAL1100) was added for 6 h, and the plates were read with a fluorescence microplate reader at 546/580 nm (excitation/emission). For PBMC proliferation, cells were plated and activated as above but incubated for only 16 h prior to addition of Alamar Blue. Plates were read after 6 h.
Consider `C[N+](C)(C)CC1CO1` (stereo not given), for which the result was inactive.
In general, AC50 refers to the concentration giving half of the maximal activity seen. For the compound `CCOC(=O)[C@]1(c2ccccc2)Oc2ccccc2[C@@H]1N`, the AC50 is 20 µM (active).
`Nc1ccc(Oc2ccc(N)cc2)cc1`: the outcome was inactive.
Still for that read-out and setting: then `c1ccc2c(c1)oc1ccccc12`, with “inactive”; and `O=[N+]([O-])c1ccc(Oc2ccc(Cl)cc2Cl)cc1`, with “inactive”.
The same measure, in the same setting: then `CC(C)N(Cc1ccccc1)C(=O)C(C)(C)C`, with “inactive”; and `OCCOCCO`, with “inactive”.
As for `[Cl-].[Cl-].[Hg+2]`, the AC50 was 34.8 µM (active).
Take `CCC12COCN1COC2`: the result was inactive.
Take `CCCCCCCCn1sccc1=O`: the AC50 was 11.7 µM (active).
As for `Brc1ccc(Oc2ccccc2)cc1`, the outcome was inactive.
Consider `c1ccc(C2CO2)cc1` (stereo not given), for which the result was inactive.
Same read-out and setting: then `CCCSC(=O)N(CCC)CCC`, with “inactive”.
For `O=[N+]([O-])C(Br)(CO)CO`, the AC50 was 27.1 µM (active).
With `Cc1ccc(N=C=O)cc1N=C=O`, the outcome was inactive.
Still for that read-out and setting: then `CCCCCCCCOC(=O)c1ccc(C(=O)OCCCCCCCC)c(C(=O)OCCCCCCCC)c1`, with “inactive”.
Turning to `N#CC(Br)Br`, the result was inactive.
`CCN(CC)CCO`: the outcome was inactive.
The same measure, in the same setting: then `CCCCCOC(=O)c1ccccc1C(=O)OCCCCC`, with “inactive”.
Turning to `c1ccc2c(c1)-c1cccc3cccc-2c13`, the concentration at half-maximal activity (AC50) was 0.669 µM (active).
As to `CCOc1cccc(C2(N3CCN(c4ccccc4)CC3)CCC(C)CC2)c1` (stereo not given), the result was inactive.
Still for that read-out and setting: then `Clc1ccc(Cl)c(Cl)c1`, with “inactive”.
The same measure, in the same setting: then `Cc1cc(N=Nc2ccccc2C)ccc1N`, with “inactive”.
On to `CN(C)C(=O)Nc1ccc(Cl)cc1`, for which the result was inactive.
Same read-out and setting: then `[O-][Cl+]O`, with “inactive”.
Same read-out and setting: then `CCCCOC(=O)c1ccccc1C(=O)OCc1ccccc1`, with “inactive”.
In the case of `ClC1=C(Cl)C2(Cl)C3C(Cl)C=CC3C1(Cl)C2(Cl)Cl` (stereo not given), the AC50 is 26.9 µM (active).
With `Nc1ccc(N=Nc2ccccc2)cc1`, the result was inactive.
For `CN(C)[C@@H]1C(=O)C(C(N)=O)=C(O)[C@@]2(O)C(=O)C3=C(O)c4c(O)cccc4[C@@](C)(O)[C@H]3C[C@@H]12`, the outcome was inactive.
On the same count and under the same terms, then `CNC(=O)Oc1cccc2c1OC(C)(C)C2`, with “inactive”.
In the case of `Nc1ccc(Cc2ccc(N)cc2)cc1`, the outcome was inactive.
`Nc1ccc(Cl)cc1N`: the outcome was inactive.
Same read-out and setting: then `O=C(Oc1ccc(Br)cc1)N1CCN2CCC1CC2`, with “inactive”.
On the same count and under the same terms, then `c1ccc(NNc2ccccc2)cc1`, with “inactive”; and `Nc1cc(Cl)cc(C(=O)O)c1Cl`, with “inactive”.
`CC(C)(OOC(C)(C)c1ccccc1)c1ccccc1`: the AC50 was 29 µM (active).
Take `CN(C)c1ccccc1`: the outcome was inactive.
With `CCCCC(CC)COC(=O)c1ccc(C(=O)OCC(CC)CCCC)c(C(=O)OCC(CC)CCCC)c1` (stereo not given), the outcome was inactive.
As to `COc1cc(C=O)cc2c1[C@H](COC(N)=O)[C@]1(OC(C)=O)ON2C[C@H]2[C@@H]1N2C(C)=O`, the AC50 was 6.64 µM (active).
As to `ClC1=C(Cl)[C@]2(Cl)[C@H]3[C@H]([C@@H]4C=C[C@H]3C4)[C@@]1(Cl)C2(Cl)Cl`, the AC50 is 28.5 µM (active).
